Six1-Eya2 inh: qHTS Assay for Inhibitors of the Six1/Eya2 Interaction. Homeobox protein SIX1 (Homo sapiens) + Protein phosphatase EYA2 (Homo sapiens), …. AlphaScreen GST-Six1/His-Eya2 binding, biochemical; stronger effect = lower value. activity change, % (test concentration not listed). 360,000 tested, 0.56% active. AID 651725, 2012; in the data active = activity change below about -65%; inconclusive = mostly about -30% to -63%
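Six1/Eya2 binding was read as AlphaScreen signal after compounds were pinned into GST-Six1 plus His-tagged Eya2 (5X stock 250/500 nM) in pH 8.0 Tris/NaCl/TCEP buffer, beads added, then incubated 1 h, 37 C, dark.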
JMJD2A Tudor: qHTS Assay for Inhibitors of JMJD2A-Tudor Domain. AlphaScreen JMJD2A-Tudor / H3K4me3 peptide binding. Potency, µM (top dose mostly 114 µM), most hits filed as inhibitors. 390,000 tested, 4.4% active. AID 504339, 2011; also: nearly all actives have a fitted effect of over 50% in size
HP1b chromo inh: HTS for Inhibitors of HP1-beta Chromodomain Interactions with Methylated Histone Tails; Potency, µM (titrated, usually from 114 µM), most hits filed as inhibitors; Chromobox protein homolog 1 (Homo sapiens), P83916; AID 540317, 2011; 390,000 tested, 0.56% active; AlphaScreen HP1-beta / biotin-H3K9me3 peptide binding; also: nearly all actives have a fitted effect of over 70% in size
Target sequence (P83916 whole entry, looked up): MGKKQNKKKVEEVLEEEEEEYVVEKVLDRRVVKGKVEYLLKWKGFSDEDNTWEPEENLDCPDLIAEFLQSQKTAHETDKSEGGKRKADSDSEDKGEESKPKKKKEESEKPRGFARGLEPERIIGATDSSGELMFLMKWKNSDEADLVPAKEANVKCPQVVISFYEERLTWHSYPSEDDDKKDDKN
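HP1-beta protein (50 nM final) preincubated 30 min at room temperature with biotinylated H3(1-18)K9me3 peptide (50 nM) in PBS pH 7.4, 0.01% Tween-20, then compound added for 30 min. AlphaScreen streptavidin donor/nickel chelate acceptor beads (10 ug/mL final), 30 min dark, luminescence read.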
BAZ2B block: qHTS Assay for Inhibitors of BAZ2B | Bromodomain adjacent to zinc finger domain protein 2B (Homo sapiens), Q9UIF8 | AlphaScreen BAZ2B-H3K14Ac peptide displacement | Potency, µM (top dose mostly 114 µM), actives largely listed as inhibitors | 360,000 tested, 4.4% active | AID 504333, 2011; also: nearly all actives have a fitted effect of over 60% in size
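Inhibition is scored as reduced AlphaScreen emission. The BAZ2B/b-H3(5-23)K14Ac complex (50 nM each) in PBS pH 7.4, 0.01% Tween-20 meets compound (up to 110 uM) for 30 min at RT before bead addition.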
CtBP-E1A blk: qHTS Assay for Inhibitors of the CtBP/E1A Interaction | CtBP / adenovirus E1A interaction (AlphaScreen) | AlphaScreen GST-E1A/His-CtBP binding, 1536-well; stronger effect = lower value | 340,000 tested, 0.49% active | activity change, % (no concentration beside the values); in the data active = activity change below about -65%; inconclusive = mostly about -30% to -63%
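Steps: dispense buffer (Tris pH 8.0, NaCl 300 mM, TCEP 1 mM, BSA, Tween 20); add 5X protein mix (GST-E1A, His-CtBP, 125 nM each); pin 23 nL compound; 2 h at 37 °C, dark; add 5X beads (50 ug/mL); 1 h; read.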
G9a inh: qHTS Assay for Inhibitors of Histone Lysine Methyltransferase G9a; AID 504332, 2011; 350,000 tested, 8.8% active; Potency, µM (titrated, usually from 102 µM), usual class: inhibitors; Histone-lysine N-methyltransferase EHMT2 (Homo sapiens), Q96KQ7; G9a H3K9 monomethylation, AlphaScreen, 2 h; also: nearly all actives have a fitted effect of over 75% in size
Target sequence (Q96KQ7 913-1193 limits assumed): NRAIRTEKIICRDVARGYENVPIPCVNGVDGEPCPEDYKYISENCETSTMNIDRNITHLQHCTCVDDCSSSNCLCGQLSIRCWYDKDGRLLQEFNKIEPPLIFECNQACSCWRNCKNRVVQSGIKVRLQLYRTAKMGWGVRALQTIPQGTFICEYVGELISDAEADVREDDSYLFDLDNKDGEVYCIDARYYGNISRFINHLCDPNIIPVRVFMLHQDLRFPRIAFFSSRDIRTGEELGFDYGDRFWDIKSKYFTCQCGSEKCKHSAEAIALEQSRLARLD
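Compounds were preincubated with 20 nM G9a for 15 min, after which biotinylated H3K9 peptide (500 nM) and SAM (20 uM) started a 2 h room-temperature reaction. Monomethylated product was quantified by antibody-based AlphaScreen chemiluminescence.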
A number is an active result; - = inactive; ? = inconclusive; . = no result shown; ! = not confirmed by another sample; [ ] = dose if it differs, or a comment. A selection: hits, their analogues and other compounds. The true share with any hit is near 10%. Unless noted, calls follow the shape of the dose curve; as a rule, active = well fitted inhibition curve with a large enough effect; inconclusive = small, poorly fitted or top-dose-only effect; inactive = no such curve, though single readings can be large or run the other way.

SMILES	Six1-Eya2 inh	JMJD2A Tudor	HP1b chromo inh	BAZ2B block	CtBP-E1A blk	G9a inh
O=C(O)C1CCCCC1C(=O)NCc1ccncc1 (stereo not given)	-	-	-	-	-	-
CCc1nn(CC(=O)NC(C)C)c(=O)c2cc3cc(F)ccc3n12	.	-	-	-	.	-
CCc1ccc(CN(C)CCc2ccccn2)cc1	-	4µM	?	45µM	-	?
COc1ccc2cc(/C=C3\SC(=S)NC3=O)c(N3CCOCC3)nc2c1	?	?	-	?	-	?
O=C(Nc1c2c(nn1-c1ccc(Cl)cc1)CS(=O)(=O)C2)c1cccc(Cl)c1	.	-	-	-	.	-
O=C(Nc1nccs1)c1cccc(N2C(=O)c3cccc4c([N+](=O)[O-])ccc(c34)C2=O)c1	-	-	-	-	-	-
COc1ccc(C(C#N)N2N=C(C)CC2c2ccccc2)cc1 (stereo not given)	-	-	-	-	-	44.7µM
COc1ccc(CN(C)CCc2ccccn2)cc1OC	-	35µM	-	32µM	-	3.2µM
Cc1noc(C)c1NC(=O)N(C)C[C@H]1Oc2c(NC(=O)C3CC3)cccc2C(=O)N([C@H](C)CO)C[C@@H]1C	-	-	-	.	-	.
O=C(NCc1cccs1)C1CCN(c2ccc(S(=O)(=O)N3CCOCC3)cc2Cl)CC1	-	-	-	-	-	-
Cc1cc(C)n(-c2nc(C)c(C)c(=O)n2CC(=O)Nc2ccc(OC(F)(F)F)cc2)n1	.	-	-	-	.	-
O=C1NN(c2ccccc2)C(=O)/C1=C\c1ccc2c(c1)OCO2	-	?	-	-	-	50µM
O=S(=O)(Nc1cc(Sc2cccc3cccnc23)c(O)c2ccccc12)c1ccc(F)cc1	-94	18µM	18µM	?	-92	2µM
CN(Cc1ccccc1)S(=O)(=O)CCNC(=O)c1ccc2c(c1)OCO2	-	-	-	-	-	-
CC1(C)C2CCC(C2)C1(C)NC(=O)CN1CCCC1 (stereo not given)	-	28µM	-	?	-	5µM
CN(C)CCNC(=O)NC1CCCCC1	-	-	-	-	-	-
O=C(O)c1cccc(S(=O)(=O)NCCc2ccccc2)c1	-	-[11.4 µM]	-	-	.	-
O=C(NCC(c1ccco1)N1CCCC1)c1ccccc1Sc1ccc(C(F)(F)F)cc1[N+](=O)[O-] (stereo not given)	-	?	-	?	-	10µM
C/C(N=Nc1nc2ccccc2s1)=N\Nc1ccccc1O	-	-[11.4 µM]	-	?	-	-
O=C(CN1CCN(c2ccccc2O)CC1)Nc1ccc([N+](=O)[O-])cc1Br	-	-	-	.	-	?
CC(C)=CCc1c2c(c(O)c3c(=O)c4c(oc13)-c1cc(O)c(O)cc1OC4C=C(C)C)C=CC(C)(C)O2 (stereo not given)	-	35.5µM	?	.	-	.
CCOc1ccc(CC(=O)Nc2c3c(nn2C(C)(C)C)CS(=O)(=O)C3)cc1	-	-	-	-	-	79µM
COc1ccc(CNC(=O)C2CCN(S(=O)(=O)c3c(C)noc3/C=C/c3cccs3)CC2)cc1	.	-	-	.	.	-
CCCCN=C1NN=C(c2ccc(C)c(C)c2)CS1	-	-[11.4 µM]	?	-	.	31.6µM
Oc1c(CN2CCCC(C(F)(F)F)C2)cc(Cl)c2ccccc12 (stereo not given)	-	-	-	-	-	40µM
SMILES	Six1-Eya2 inh	JMJD2A Tudor	HP1b chromo inh	BAZ2B block	CtBP-E1A blk	G9a inh
NC(C(=O)O)C(c1ccccc1)C(F)F (stereo not given)	-	50µM	-	-	-	11µM
Cc1cc(C(F)(F)F)nn1Cc1n[nH]c(=S)n1-c1cccc(Cl)c1	-	?	-	-	-	25.1µM
COc1ccc(C(CNC(=O)c2cccc(S(=O)(=O)Nc3ccc(F)cc3)c2)N2CCOCC2)cc1 (stereo not given)	-	-	-	.	-	.
N#Cc1c(NC(=O)COC(=O)C2CC3C=CC2C3)oc(-c2ccccc2)c1-c1ccccc1 (stereo not given)	-	-[11.4 µM]	-	?	-	7.08µM
CCn1c(O)c(/C=N/N=C/c2ccccc2)c2ccc(C3=NNC(=O)CC3)cc21	-	-	-	-	-	-
O=C(NC1=C(Nc2ccc(F)cc2)C(=O)c2ccccc2C1=O)c1ccc(Cl)cc1	?	-	?	-	-	5.01µM
C/C=C/COC(=O)c1[nH]c2c(c1C)C(=O)CC(c1ccc(N(C)C)cc1)C2 (stereo not given)	-	89.1µM	-	?	-	35.5µM
CC(C)OC(=O)CC1C(=O)NCCN1C(=S)NC(=O)CCc1ccccc1 (stereo not given)	-	-	-	-	-	?
C[N+](C)(C)CC/C=C1/c2ccccc2CSc2ccccc21	-	50µM	-	79µM	-	?
Cc1cccc(NC(=S)N/N=C/c2cccn2Cc2ccc(F)cc2)c1	-	-	-	8.91µM	-	?
Oc1c(Cl)cc(CN2CCCCC2)c2cccnc12	.	.	.	3.55µM	.	-[2.33 µM]
CC(C)C(=O)NC(=S)Nc1ccccc1C(=O)NC1CCCCC1	-	-	-	-	-	50.1µM
Cc1ccc(OCCNC(=O)/C=C/c2ccco2)cc1C	-	-	-	-	-	.
CC1CCN(c2nc3ccc(C(=O)N4CCN(Cc5ccc6c(c5)OCO6)CC4)cc3s2)CC1	-	?	-	?	-	28.2µM
CS(=O)(=O)C1=NSC2=NC(=O)/C(=C\c3ccc(OC(=O)c4ccco4)cc3)C(=N)N21	.	.	.	-	.	?
COc1ccc(C(=S)N2CCCC2)cc1	-	-	-	-	-	?
O=C(c1cccc(-n2cccc2)c1)N1CCN(S(=O)(=O)c2c(F)cccc2F)CC1	-	35µM	?	-	-	-
C=CCN(CC(=O)Nc1cccnc1)S(=O)(=O)c1ccc(Cl)cc1	-	-	-	.	-	.
O=c1c(-c2ccc(F)cc2)nc2cnc(Oc3ccccc3)nc2n1Cc1cccs1	.	.	.	.	.	-[0.501 µM]
COC(=O)/C=C/c1ccccc1S(=O)(=O)N(Cc1ccccc1)Cc1ccco1	-	56µM!	-	50µM	-	-[12.7 µM]
N#Cc1c(SCC(N)=O)nsc1SCc1ccc(Cl)cc1	-	-	-	-	-	-
CCc1nnc(NC(=O)CSc2ccc(-c3ccc(F)cc3)nn2)s1	.	.	.	-	.	45µM
COc1ccc(NC(=O)C2C3C=CC(O3)C2C(=O)O)cc1 (stereo not given)	-	-	-	-	.	39.8µM
Cc1ccc(-n2c(Cc3cccn3C)nnc2SCC(=O)NCc2ccc3c(c2)OCO3)cc1	-	?	-	50.1µM	-	?
Clc1ccc(OCCN2CCCCC2)cc1Cl	-	22µM	-	?	-	?
Cc1cccc(OCC(=O)NCc2ccc3c(c2)CCN3C(=O)c2ccc(Cl)cc2)c1	.	-	-	-	.	-
COc1ccc(-c2cc3nc(C)c(CCC(=O)N4CCN(c5cccc(Cl)c5)CC4)c(C)n3n2)c(OC)c1	.	-	-	?	.	?
